Measured values from PubChem BioAssay AID1159580 (chemical genetic matrix, 2015).
Values joined by “and” are separate entries in the source; they are usually repeats but may differ in a detail not shown here. Equal entries are not always repeated. Among all 5,500 compounds or so, about 2,000 (36%) were called active. About 18% were inconclusive and are not listed. Rule as the data show it: active = normalized growth mostly below about 0.91 (no sharp cut-off); inconclusive = no clear call, values can overlap the other calls; inactive = mostly above about 0.92. The list shows a part of the results.

Test: chemical genetic growth profiling, strain panel (AID 1159580);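 also: tested at 20 µM; growth read once vehicle control cultures reached saturation at 30 °C; 1 = growth at the plate median or of vehicle wells; lower values mean less growth of the strain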
Settings: S. cerevisiae deletion strains, growth OD

Measured: normalized growth

COc1cc(OC)c2c(c1)O[C@H](c1ccc(OC)c(OC)c1)[C@@H](O)C2
inactive: locus YAL021C, strain ccr4, active compounds read low 1.01 | locus YAL026C, strain drs2, active compounds read low 0.961 | locus YAL030W, strain snc1, active compounds read low 0.998 | locus YBL061C, strain skt5, active compounds read low 0.989 | locus YBR009C, strain hhf1, active compounds read low 1 | locus YBR021W, strain FUR4, active compounds read low 1.06 | locus YBR023C, strain chs3, active compounds read low 1 | locus YBR171W, strain sec66, active compounds read low 0.971 | locus YBR229C, strain ROT2, active compounds read low 1.01 | locus YBR231C, strain swc5, active compounds read low 0.981 | locus YBR279W, strain paf1, active compounds read low 1 | locus YCL011C, strain gbp2, active compounds read low 0.986 | locus YCL016C, strain dcc1, active compounds read low 1.02 | locus YCL029C, strain bik1, active compounds read low 1.02 | locus YCL061C, strain MRC1, active compounds read low 0.996 | locus YCL069W, strain vba3, active compounds read low 0.968 | locus YCR088W, strain abp1, active compounds read low 0.984 | locus YDL005C, strain med2, active compounds read low 0.985 | locus YDL035C, strain GPR1, active compounds read low 1.04 | locus YDL040C, strain nat1, active compounds read low 0.992 | locus YDL074C, strain BRE1, active compounds read low 1.11 | locus YDL101C, strain DUN1, active compounds read low 1.02 | locus YDL134C, strain PPH21, active compounds read low 1.09 | locus YDL185W, strain tfp1, active compounds read low 1.03 | locus YDL192W, strain arf1, active compounds read low 1 | locus YDR001C, strain nth1, active compounds read low 0.989 | locus YDR069C, strain doa4, active compounds read low 0.976 | locus YDR101C, strain arx1, active compounds read low 0.99 | locus YDR137W, strain rgp1, active compounds read low 0.949 | locus YDR159W, strain sac3, active compounds read low 0.95 | locus YDR162C, strain NBP2, active compounds read low 1.03 | locus YDR195W, strain ref2 0.976 | locus YDR297W, strain sur2, active compounds read low 0.988 | locus YDR318W, strain mcm21, active compounds read low 1.01 | locus YDR334W, strain swr1, active compounds read low 0.977 | locus YDR335W, strain msn5, active compounds read low 0.983 | locus YDR388W, active compounds read low 1.03 | locus YDR392W, strain spt3, active compounds read low 0.909 | locus YDR502C, strain sam2, active compounds read low 1.02 | locus YEL003W, strain gim4, active compounds read low 0.984 | locus YEL037C, strain rad23, active compounds read low 0.985 | locus YEL061C, strain CIN8 (second series), active compounds read low 0.976 | locus YER015W, strain faa2, active compounds read low 1.01 | locus YER016W, strain bim1, active compounds read low 0.992 | locus YER110C, active compounds read low 0.998 | locus YER111C, strain swi4, active compounds read low 0.994 | locus YER155C, strain BEM2 (second series), active compounds read low 0.947 | locus YER155C, strain BEM2, active compounds read low 1.01 | locus YER167W, strain BCK2, active compounds read low 1.01 | locus YFR010W, strain ubp6, active compounds read low 0.956 | locus YGL078C, strain dbp3, active compounds read low 1.02 | locus YGL086W, strain mad1, active compounds read low 1 | locus YGL167C, strain pmr1, active compounds read low 1 | locus YGL173C, strain kem1, active compounds read low 0.983 | locus YGL227W, strain vid30, active compounds read low 0.982 | locus YGL240W, strain doc1, active compounds read low 1 | locus YGL248W, strain PDE1, active compounds read low 1.05 | locus YGL253W, strain hxk2, active compounds read low 0.939 | locus YGR135W, strain pre9, active compounds read low 1.05 | locus YGR252W, strain gcn5, active compounds read low 1.08 | locus YHR013C, strain ard1, active compounds read low 1.01 | locus YHR027C, strain rpn1, active compounds read low 0.983 | locus YHR030C, strain SLT2, active compounds read low 0.996 | locus YHR079C, strain IRE1 (second series), active compounds read low 1.02 | locus YHR079C, strain IRE1, active compounds read low 0.992 | locus YHR094C, strain hxt1, active compounds read low 1.04 | locus YHR129C, strain ARP1, active compounds read low 1.02 | locus YHR142W, strain chs7, active compounds read low 0.993 | locus YHR200W, strain rpn10, active compounds read low 1.02 | locus YIL066C, strain RNR3, active compounds read low 1.03 | locus YIL073C, strain SPO22, active compounds read low 1.09 | locus YIL125W, strain kgd1, active compounds read low 0.99 | locus YIR030C, strain dcg1, active compounds read low 1.01 | locus YJL092W, strain hpr5, active compounds read low 0.985 | locus YJL095W, strain BCK1 (second series), active compounds read low 0.971 | locus YJL095W, strain BCK1, active compounds read low 1.1 and 0.993 | locus YJL115W, strain asf1, active compounds read low 0.994 | locus YJL129C, strain trk1, active compounds read low 0.965 | locus YJL134W, strain LCB3, active compounds read low 1.01 | locus YJL154C, strain vps35, active compounds read low 0.983 | locus YJL164C, strain tpk1, active compounds read low 1.02 | locus YJL166W, strain qcr8, active compounds read low 0.984 | locus YJL168C, strain set2, active compounds read low 1.01 | locus YJL187C, strain SWE1 (second series), active compounds read low 1.03 | locus YJL187C, strain SWE1, active compounds read low 0.988 | locus YJR043C, strain POL32, active compounds read low 1.04 | locus YJR066W, strain TOR1, active compounds read low 0.941 | locus YKL009W, strain mrt4, active compounds read low 1.05 | locus YKL068W, active compounds read low 1.01 | locus YKL085W, strain MDH1 (second series), active compounds read low 1.02 | locus YKL085W, strain MDH1, active compounds read low 1.02 | locus YKL160W, strain elf1, active compounds read low 1.02 | locus YKL190W, strain CNB1, active compounds read low 1.01 | locus YKR001C, strain vps1, active compounds read low 1.04 | locus YKR026C, strain gcn3, active compounds read low 0.975 | locus YKR091W, strain srl3, active compounds read low 0.996 | locus YLL001W, strain dnm1, active compounds read low 0.972 | locus YLL026W, active compounds read low 0.996 | locus YLL041C, strain sdh2, active compounds read low 0.993 | locus YLR027C, strain aat2, active compounds read low 0.994 | locus YLR039C, strain RIC1, active compounds read low 1.15 | locus YLR058C, strain SHM2, active compounds read low 1.02 | locus YLR102C, strain apc9, active compounds read low 1.01 | locus YLR113W, strain HOG1, active compounds read low 0.971 | locus YLR221C, strain rsa3, active compounds read low 0.953 | locus YLR258W, strain gsy2, active compounds read low 0.99 | locus YLR262C, strain YPT6 (second series), active compounds read low 0.956 | locus YLR268W, strain sec22, active compounds read low 1.02 | locus YLR320W, strain mms22, active compounds read low 0.979 | locus YLR330W, strain CHS5, active compounds read low 1.03 | locus YLR342W, strain FKS1, active compounds read low 0.997 | locus YLR357W, strain rsc2, active compounds read low 0.989 | locus YLR370C, strain arc18, active compounds read low 0.97 | locus YLR371W, strain rom2, active compounds read low 1.05 | locus YLR384C, strain iki3, active compounds read low 1.01 | locus YLR418C, strain cdc73, active compounds read low 1.09 | locus YML016C, strain PPZ1, active compounds read low 1.01 | locus YML032C, strain rad52, active compounds read low 1.01 | locus YML120C, strain ndi1, active compounds read low 1.01 | locus YML124C, strain tub3, active compounds read low 1 | locus YMR058W, strain fet3, active compounds read low 0.981 | locus YMR078C, strain ctf18, active compounds read low 1.03 | locus YMR125W, strain sto1, active compounds read low 0.982 | locus YMR129W, active compounds read low 0.999 | locus YMR205C, strain PFK2, active compounds read low 1.03 | locus YMR223W, strain ubp8, active compounds read low 1.01 | locus YMR231W, strain pep5, active compounds read low 0.973 | locus YMR263W, strain SAP30, active compounds read low 1.01 | locus YMR307W, strain GAS1, active compounds read low 1.22 | locus YNL067W, strain RPL9B, active compounds read low 1.02 | locus YNL071W, strain lat1, active compounds read low 0.989 | locus YNL153C, strain GIM3, active compounds read low 1.03 | locus YNL183C, strain NPR1, active compounds read low 0.931 | locus YNL209W, strain ssb2, active compounds read low 1.01 | locus YNL233W, strain BNI4, active compounds read low 1.07 | locus YNL248C, strain rpa49, active compounds read low 0.968 | locus YNL250W, strain rad50, active compounds read low 1.03 | locus YNL271C, strain bni1, active compounds read low 1.01 | locus YNL298W, strain CLA4, active compounds read low 1.03 | locus YNL307C, strain MCK1, active compounds read low 1.03 | locus YNL322C, strain KRE1 (second series), active compounds read low 1.01 | locus YNR049C, strain mso1, active compounds read low 0.988 | locus YNR052C, strain pop2, active compounds read low 1.04 | locus YOL006C, strain TOP1, active compounds read low 1.3 | locus YOL012C, strain htz1 1.07 | locus YOL147C, strain pex11, active compounds read low 1.01 | locus YOR001W, strain rrp6, active compounds read low 0.925 | locus YOR061W, strain CKA2, active compounds read low 1.02 | locus YOR069W, strain VPS5, active compounds read low 1.01 | locus YOR070C, strain gyp1, active compounds read low 1.01 | locus YOR080W, strain dia2, active compounds read low 0.971 | locus YOR083W, strain WHI5, active compounds read low 1.03 | locus YOR106W, strain vam3, active compounds read low 1.03 | locus YOR136W, strain idh2, active compounds read low 1.01 | locus YOR144C, strain elg1, active compounds read low 1 | locus YOR184W, strain ser1, active compounds read low 1 | locus YOR231W, strain MKK1, active compounds read low 1 | locus YOR265W, strain rbl2, active compounds read low 0.988 | locus YOR270C, strain vph1, active compounds read low 0.969 | locus YOR290C, strain snf2, active compounds read low 0.994 | locus YOR316C, strain cot1, active compounds read low 1.03 | locus YPL051W, strain arl3, active compounds read low 0.985 | locus YPL078C, strain atp4, active compounds read low 1.03 | locus YPL106C, strain sse1, active compounds read low 1.05 | locus YPL240C, strain hsp82, active compounds read low 0.992 | locus YPL256C, strain CLN2, active compounds read low 0.958 | locus YPR119W, strain clb2, active compounds read low 0.999 | locus YPR141C, strain kar3, active compounds read low 1.01 | locus YPR163C, strain tif3, active compounds read low 1.01 | locus YPR167C, strain met16, active compounds read low 1.03 | strain wtn01, active compounds read low 0.997
